# Over roughly 8,300 sequences, “log2 fold change of degron read counts, EGFP-low vs EGFP+ sorted cells (limma voom), compound-induced degradation” has its median near -1.1; the highest 2% begin near 3.2. For the sample, the highest values were picked, then their nearest neighbours and some sequences at random.
# B1: 46F_47Q_49N_50Q_52G_53A_54N_55F_67L_, Q9UKT9 (peptide)
# chain: FQCNQCGANFTQKGNLLRHIKL
# B2: 46F_47S_49D_50Q_52G_53A_54L_55F_67L_, Q9UKT9 (peptide)
# chain: FSCDQCGALFTQKGNLLRHIKL
# B3: 46F_47N_49S_50V_52G_53H_54N_55F_67L_, Q9UKT9 (peptide)
# chain: FNCSVCGHNFTQKGNLLRHIKL
# B4: 46F_47W_49P_50I_52G_53H_54Y_55F_67L_, Q9UKT9 (peptide)
# chain: FWCPICGHYFTQKGNLLRHIKL
# B5: 46F_47K_49N_50V_52G_53A_54E_55F_67L_, Q9UKT9 (peptide)
# chain: FKCNVCGAEFTQKGNLLRHIKL
# B6: 46F_47H_49P_50I_52G_53A_54T_55F_67L_, Q9UKT9 (peptide)
# chain: FHCPICGATFTQKGNLLRHIKL
# B7: 46F_47E_49E_50V_52G_53A_54P_55F_67L_, Q9UKT9 (peptide)
# chain: FECEVCGAPFTQKGNLLRHIKL
# B8: 46F_47K_49E_50V_52G_53A_54P_55F_67L_, Q9UKT9 (peptide)
# chain: FKCEVCGAPFTQKGNLLRHIKL
# B9: 46F_47M_49E_50V_52G_53A_54P_55F_67L_, Q9UKT9 (peptide)
# chain: FMCEVCGAPFTQKGNLLRHIKL
# B10: 46L_47W_49P_50I_52G_53F_54F_55C_67L_, Q9UKT9 (peptide)
# chain: LWCPICGFFCTQKGNLLRHIKL
# B11: 46L_47H_49P_50I_52G_53F_54F_55C_67L_, Q9UKT9 (peptide)
# chain: LHCPICGFFCTQKGNLLRHIKL
# B12: 46L_47A_49P_50I_52G_53F_54F_55C_67L_, Q9UKT9 (peptide)
# chain: LACPICGFFCTQKGNLLRHIKL
# B13: 46L_47S_49P_50I_52G_53F_54F_55C_67L_, Q9UKT9 (peptide)
# chain: LSCPICGFFCTQKGNLLRHIKL
# B14: 46L_47C_49P_50I_52G_53F_54F_55C_67L_, Q9UKT9 (peptide)
# chain: LCCPICGFFCTQKGNLLRHIKL
# B15: 46L_47G_49P_50I_52G_53F_54F_55C_67L_, Q9UKT9 (peptide)
# chain: LGCPICGFFCTQKGNLLRHIKL
# B16: 46F_47V_49N_50Q_52G_53A_54A_55F_67L_, Q9UKT9 (peptide)
# chain: FVCNQCGAAFTQKGNLLRHIKL
# B17: 46F_47T_49N_50Q_52G_53R_54R_55F_67L_, Q9UKT9 (peptide)
# chain: FTCNQCGRRFTQKGNLLRHIKL
# B18: 46F_47H_49P_50I_52G_53R_54F_55F_67L_, Q9UKT9 (peptide)
# chain: FHCPICGRFFTQKGNLLRHIKL
# B19: 46F_47K_49E_50I_52G_53A_54P_55F_67L_, Q9UKT9 (peptide)
# chain: FKCEICGAPFTQKGNLLRHIKL
# Target: T1, CRBN, Q96SW2
# T1 chain: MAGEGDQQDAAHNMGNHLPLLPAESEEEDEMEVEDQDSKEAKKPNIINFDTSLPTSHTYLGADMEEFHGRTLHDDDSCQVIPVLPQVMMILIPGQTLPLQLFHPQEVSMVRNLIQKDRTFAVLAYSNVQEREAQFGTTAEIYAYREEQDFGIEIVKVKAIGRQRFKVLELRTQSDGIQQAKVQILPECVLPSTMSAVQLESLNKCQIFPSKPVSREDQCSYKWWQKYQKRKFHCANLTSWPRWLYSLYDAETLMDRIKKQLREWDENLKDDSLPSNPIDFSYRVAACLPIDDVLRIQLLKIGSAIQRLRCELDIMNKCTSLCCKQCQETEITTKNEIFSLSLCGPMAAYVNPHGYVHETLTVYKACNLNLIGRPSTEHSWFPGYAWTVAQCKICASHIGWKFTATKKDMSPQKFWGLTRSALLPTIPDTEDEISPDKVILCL
# Assay: log2 fold change of degron read counts, EGFP-low vs EGFP+ sorted cells (limma voom), compound-induced degradation; higher = more compound-induced degradation of the degron-EGFP fusion; degrons are variants of IKZF1/3 zinc finger 2; compound dose not given here
# Conditions: Jurkat, 18 h
# [1] = compound: compound 19 (5-tert-butyl-thalidomide)
# [2] = compound: compound 22 (5-morpholino-thalidomide)
# [3] = compound: compound 33 (diphenyl IMiD analogue)
# 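Further: pooled lentiviral library of zinc finger degron-EGFP fusions in mCherry-positive Jurkat cells, FACS-sorted after compound exposure, with degron abundance counted by next-generation sequencing.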
sequence,measurement,setting,value
B1,log2 fold change of degron read counts,[1],-2.24
same,log2 fold change of degron read counts,[2],-1.57
same,log2 fold change of degron read counts,[3],-1.76
same,log2 fold change of degron read counts,compound: thalidomide,-0.0144
B2,log2 fold change of degron read counts,[1],-2.6
same,log2 fold change of degron read counts,[2],-3.3
same,log2 fold change of degron read counts,[3],-0.185
same,log2 fold change of degron read counts,compound: thalidomide,-3.02
B3,log2 fold change of degron read counts,[1],-2.71
same,log2 fold change of degron read counts,[2],-4.15
same,log2 fold change of degron read counts,[3],-3.1
same,log2 fold change of degron read counts,compound: thalidomide,-2.83
B4,log2 fold change of degron read counts,[1],-0.542
same,log2 fold change of degron read counts,[2],-0.321
same,log2 fold change of degron read counts,[3],-0.506
same,log2 fold change of degron read counts,compound: thalidomide,-0.28
B5,log2 fold change of degron read counts,[1],-3.18
same,log2 fold change of degron read counts,[2],-3.1
same,log2 fold change of degron read counts,[3],-3.12
same,log2 fold change of degron read counts,compound: thalidomide,-2.1
B6,log2 fold change of degron read counts,[1],1.64
same,log2 fold change of degron read counts,[2],1.89
same,log2 fold change of degron read counts,[3],1.62
same,log2 fold change of degron read counts,compound: thalidomide,0.481
B7,log2 fold change of degron read counts,[1],1.65
same,log2 fold change of degron read counts,[2],-1.41
same,log2 fold change of degron read counts,[3],0.683
same,log2 fold change of degron read counts,compound: thalidomide,1.6
B8,log2 fold change of degron read counts,[1],2.02
same,log2 fold change of degron read counts,[2],1.13
same,log2 fold change of degron read counts,[3],-1.28
same,log2 fold change of degron read counts,compound: thalidomide,1.95
B9,log2 fold change of degron read counts,[1],2.75
same,log2 fold change of degron read counts,[2],3.55
same,log2 fold change of degron read counts,[3],3.12
same,log2 fold change of degron read counts,compound: thalidomide,2.6
B10,log2 fold change of degron read counts,[1],2.66
same,log2 fold change of degron read counts,[2],3.04
same,log2 fold change of degron read counts,[3],2.81
same,log2 fold change of degron read counts,compound: thalidomide,2.05
B11,log2 fold change of degron read counts,[1],2.35
same,log2 fold change of degron read counts,[2],2.51
same,log2 fold change of degron read counts,[3],2.79
same,log2 fold change of degron read counts,compound: thalidomide,2.23
B12,log2 fold change of degron read counts,[1],3.31
same,log2 fold change of degron read counts,[2],2.49
same,log2 fold change of degron read counts,[3],2.27
same,log2 fold change of degron read counts,compound: thalidomide,2.24
B13,log2 fold change of degron read counts,[1],2.05
same,log2 fold change of degron read counts,[2],1.71
same,log2 fold change of degron read counts,[3],2.64
same,log2 fold change of degron read counts,compound: thalidomide,2.39
B14,log2 fold change of degron read counts,[1],1.09
same,log2 fold change of degron read counts,[2],1.75
same,log2 fold change of degron read counts,[3],2.77
same,log2 fold change of degron read counts,compound: thalidomide,2.39
B15,log2 fold change of degron read counts,[1],3.27
same,log2 fold change of degron read counts,[2],2.15
same,log2 fold change of degron read counts,[3],2.31
same,log2 fold change of degron read counts,compound: thalidomide,1.94
B16,log2 fold change of degron read counts,[1],-2.28
same,log2 fold change of degron read counts,[2],-0.788
same,log2 fold change of degron read counts,[3],-0.293
same,log2 fold change of degron read counts,compound: thalidomide,-0.146
B17,log2 fold change of degron read counts,[1],-2.59
same,log2 fold change of degron read counts,[2],-2.14
same,log2 fold change of degron read counts,[3],-1.95
same,log2 fold change of degron read counts,compound: thalidomide,-1.42
B18,log2 fold change of degron read counts,[1],-0.744
same,log2 fold change of degron read counts,[2],-1.72
same,log2 fold change of degron read counts,[3],-0.739
same,log2 fold change of degron read counts,compound: thalidomide,-1.66
B19,log2 fold change of degron read counts,[1],2.99
same,log2 fold change of degron read counts,[2],1.73
same,log2 fold change of degron read counts,[3],-0.501
same,log2 fold change of degron read counts,compound: thalidomide,2.51
